Bioassay records (PubChem BioAssay)
HCV inhibitor = qHTS Assay for Inhibitors of Hepatitis C Virus (HCV); AID 651820, 2012; hit rate 3.4% among 340,000; Potency, µM (titrated, usually from 41.8 µM), inactives show at the top dose activity change, negative = inhibition, actives largely listed as inhibitors; Huh7.5.1 HCVcc-Cre infection, luciferase reporter, 44 h; further: potency means the concentration at half of the fitted maximal effect; on the % scale 0 is the no-effect control and ±100 the full control effect
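Infectious HCVcc-Cre (~0.5 moi) was added to cells just after compound, with cells seeded 4 h earlier at 1,000 per well. Luciferase activity after 44 h culture reported infection; substrate was incubated 15 min at room temperature before reading.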
Pf growth 96h = Primary qHTS for delayed death inhibitors of the malarial parasite plastid, 96 hour incubation; P. falciparum luciferase reporter growth, 96 h; Potency, µM (titrated, usually from 28.7 µM), inactives show top-dose activity change, negative = inhibition, actives largely listed as inhibitors; hit rate 6.9% among 320,000; AID 504834, 2011; further: potency means the concentration at half of the fitted maximal effect; on the % scale 0 is the no-effect control and ±100 the full control effect
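Luminescence readout: decreased luciferase signal marks inhibited growth of reporter-expressing P. falciparum in infected red cells (2% hematocrit, 0.05% parasitemia final), exposed to compound two generations (96 h, 37 C, 5% CO2).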
HCMV inh = qHTS Assay for inhibitors of the human cytomegalovirus (HCMV) | HFF cells, HCMV-luciferase reporter, 72 h; stronger effect = lower value | activity change, negative = inhibition, % at 57.5 µM | hit rate 4.5% among 410,000; in the data active means activity change below about -60%; inconclusive means no clear call, values can overlap the other calls; inactive means above about -39%; further: on the % scale 0 is the no-effect control and ±100 the full control effect
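Screen run at 2 compound doses on HFFs infected with reporter HCMV, MOI 1 PFU/cell. Luciferase activity from cell lysates at 72 h post infection gave inhibition relative to buffer-only and Salinomycin wells.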
Pf growth 48h = Primary qHTS for delayed death inhibitors of the malarial parasite plastid, 48 hour incubation; hit rate 5.9% among 310,000; AID 504832, 2011; P. falciparum luciferase growth in erythrocytes, 48 h; Potency, µM (top dose mostly 28.7 µM), for inactives: at the top dose activity change, negative = inhibition, most hits filed as inhibitors; further: potency means the concentration at half of the fitted maximal effect; on the % scale 0 is the no-effect control and ±100 the full control effect
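Parasite viability was followed by luminescence of a genomically integrated firefly luciferase. Cultures held 0.1% parasitemia at 2% hematocrit (final), incubated under 5% CO2 at 37 C.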
Sm TGR block = qHTS Assay for the Inhibitors of Schistosoma Mansoni Peroxiredoxins. Schistosoma mansoni thioredoxin glutathione reductase (TGR), Q962Y6. purified TGR, DTNB reduction, TNB absorbance 405 nm. Potency, µM (doses to about 114 µM), inactives show at the top dose activity change, negative = inhibition, actives largely listed as inhibitors. hit rate 3% among 360,000; further: potency means the concentration at half of the fitted maximal effect; on the % scale 0 is the no-effect control and ±100 the full control effect; nearly all actives have a fitted effect of over 60% in size
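First, TGR (20 nM dispensed) and NADPH were mixed with compound. Second, a 15 min room-temperature incubation followed. Third, further NADPH and then DTNB were added to start the reaction. Finally, TNB absorbance was monitored kinetically.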
SARS PLP yeast = qHTS of Yeast-based Assay for SARS-CoV PLP | S. cerevisiae expressing SARS-CoV PLpro, growth rescue | Potency, µM (titrated, usually from 32.9 µM), without a hit: at the highest dose activity, positive = growth rescue, hits mostly activators | hit rate 0.19% among 330,000 | AID 485353, 2010; calls by dose curve; further: potency means the concentration at half of the fitted maximal effect; 0% is about no effect; nearly all actives have a fitted effect of over 55% in size
* hit, by the source's call; ? = inconclusive; · = no result shown. The list is not random: actives were taken first. Their share in the collection is about 15%. Unless noted, the call rests on the fitted dose curve; in most records, active means well fitted curve in the direction sought with a large enough effect; inconclusive means small, poorly fitted or top-dose-only effect, or another doubt; inactive means no such curve, though single readings can be large; an effect the other way counts as inactive or inconclusive.

SMILES	HCV inhibitor	Pf growth 96h	HCMV inh	Pf growth 48h	Sm TGR block	SARS PLP yeast
CCN(CC(O)Cn1c2ccccc2c2ccccc21)S(=O)(=O)c1ccc(C)cc1 (configuration not stated)	3.2µM*	·	12	·	-11%	-20%
CC(OC(=O)/C=C/c1ccco1)C(=O)NC1CCCCC1C (configuration not stated)	?	-14%	-10	-9%	45µM*	-4%
Cc1cc(S(=O)(=O)c2ccc(Cl)cc2)nc(S(=O)(=O)c2ccc(Cl)cc2)c1C#N	·	·	-98*	·	·	·
N#Cc1c(-n2cccc2/C=N/O)sc2c1CCCC2	-9%	15µM*	?	1%	7%	-5%
CCCCN(CC)CCCNC(=O)c1cc2c(=O)[nH]c3ccccc3c2s1	?	?	?	?	45µM*	0%
CCOc1ccc(C(=O)OCc2cc(=O)n3nc(C(C)C)sc3n2)cc1	·	·	-12	·	0%	·
COc1ccc(Cl)cc1NC(=O)c1[nH]c(C)c(C(C)=O)c1C	1%	30%	76	54%	5%	1%
COc1ccc(-c2oc3ncnc(NCCCN(C)C)c3c2-c2ccc(OC)cc2)cc1	?	?	-84*	?	8%	-2%
COc1ccc(CCNC(=O)CCc2c(C)nc3nc(C)nn3c2C)cc1OC	·	·	2	·	-1%	·
COc1ccccc1C1CCCN1Cc1nc(-c2ccc(C)s2)oc1C (configuration not stated)	?	5%	-99*	4.7µM*	?	-1%
Cc1c(/C(O)=C2\C(=O)C(=O)N(CCN(C)C)C2c2cccs2)cnn1-c1ccccc1 (configuration not stated)	9%	13µM*	-13	8%	-23%	1%
Cc1ccc(S(=O)(=O)Cc2ccc(C(=O)N3CCC(C)CC3)cc2)cc1	10%	6%	-20	-7%	-16%	1%
Nc1nc(N)c(-c2cccc(C(F)(F)F)c2)c(Cc2cccc(C(F)(F)F)c2)n1	?	·	-75*	·	·	·
CC(C)(C)c1ccc(C2Sc3ccccc3NC3=C2C(=O)c2ccccc23)cc1 (configuration not stated)	·	·	-104*	·	-3%	·
CC(=O)N(C(C)=O)n1c(C)nc2sc3c(c2c1=O)CCCC3	5%	-23%	?	-2%	·	-1%
O=C(Nc1ccccc1)Nc1cc(Cl)cc(Cl)c1	?	·	-91*	·	0%	-24%
COc1ccc(OC)c(NC(=O)CCCOc2cc(=O)n(C)c3ccccc23)c1	·	·	6	·	-15%	·
O=C(CCC1CCCN(C(=O)c2ccc3cc[nH]c3c2)C1)N1CCN(c2ccccn2)CC1 (configuration not stated)	-21%	9%	?	?	·	-2%
O=[N+]([O-])c1ccc(N/N=C/c2sc(N3CCOCC3)nc2-c2ccccc2)c(S(=O)(=O)Nc2ccc(Cl)cc2)c1	2.5µM*	?	-88*	?	·	1%
O=c1[nH]c2cc3c(cc2cc1CN(Cc1ccccc1)Cc1nnnn1Cc1ccco1)OCCO3	?	·	87	?	8.9µM*	10%
O=C(Nc1ccc2nc(-c3cccnc3)[nH]c2c1)c1ccco1	-19%	?	-67*	0%	-25%	10%
O=c1[nH]c2ccccc2cc1CN(CC1CCCO1)S(=O)(=O)c1ccc(Cl)cc1 (configuration not stated)	19%	13%	?	15%	-11%	-1%
CC(=O)Nc1ccc(-n2c(C)nc(=O)c(-c3ccccc3)c2C)cc1	0%	5.2µM*	0	-12%	-17%	-1%
c1ccc(CN2CCN(c3nc(NCc4ccco4)c4ccccc4n3)CC2)cc1	?	·	-34	?	-24%	-8%
CCCOC(=O)c1ccc2c(c1)C(=O)N(c1ccccc1)C2=O	-3%	12µM*	-17	·	9%	2%
SMILES	HCV inhibitor	Pf growth 96h	HCMV inh	Pf growth 48h	Sm TGR block	SARS PLP yeast
O=C(Nc1cccc(S(=O)(=O)NC2=NCCC2)c1)c1cn(-c2ccccc2)nc1-c1ccc(F)cc1	11µM*	·	2	·	·	3%
COc1ccc(C(=O)Nc2nc(CC(=O)NCCc3ccccc3)cs2)cc1	10µM*	31%	34	16%	4%	0%
COc1ccc(-c2c(C)oc3c(CN4CCN(C)CC4)c(O)ccc3c2=O)cc1	17%	?	-63*	-5%	0%	-1%
COc1ccc(S(=O)(=O)N2CCC(NC(=O)C3CCCCC3)CC2)cc1	?	19%	10	16%	95%	-2%
COc1cccc(NC(=O)Nc2cc(Cl)ccc2C)c1	-6%	12%	-60*	-12%	0%	-1%
CC(C)[C@H](NS(=O)(=O)c1cccc(Cl)c1)C(=O)OCC(=O)NC(=O)CN1CCCC1=O	-2%	-1%	·	-19%	-19%	-4%
CC(Sc1nc2sc3c(c2c(=O)n1-c1ccccc1)CCCC3)C(=O)O (configuration not stated)	10%	23%	0	0%	-4%	0%
CCOC(=O)C(C)Sc1nc(-c2ccc(OC)cc2)nc2c1c(=O)n(C)c(=O)n2C (configuration not stated)	-3%	?	·	14%	0%	4%
Cc1cccc2nc(-c3cccc(NC(=O)c4ccc(Cl)cc4)c3)cn12	?	-2%	-11	?	-4%	-26%
CCC(=O)NC(c1cc(Cl)c2ccccc2c1O)C(C)C (configuration not stated)	·	?	-35	?	3%	1%
COc1ccc(CNC(=O)CN(C(=O)c2snc(C(N)=O)c2N)c2ccc(F)cc2)cc1	?	-23%	-38	11%	4%	-12%
Cn1c(=O)c2c(nc(CN3CCN(C(c4ccccc4)c4ccccc4)CC3)n2CC(N)=O)n(C)c1=O	20%	?	-5	·	-21%	7%
COc1ccc(NS(=O)(=O)c2cccc(NC(=O)C34CCC(CC3)C4)c2)cc1	?	?	-64*	-12%	-13%	2%
CCOc1ccc(NCc2cccn2-c2nnc(N3CCC(C(=O)NCC(C)c4ccccc4)CC3)s2)cc1 (configuration not stated)	·	·	-80*	·	6%	·
CN(C)CCNc1ncnc2oc(-c3ccccc3)c(-c3ccccc3)c12	3.2µM*	?	?	?	0%	0%
Cc1ccc(S(=O)(=O)NN=CC2(c3ccccc3)CC2)cc1	·	·	-26	·	·	·
CC(C)C[C@@H](CN1CCCC1CN1C(=S)NC[C@@H]1Cc1ccccc1)N1C[C@H](Cc2ccc(O)cc2)N(CC2CCCCC2)C1=S (some centres not stated)	·	·	-73*	·	·	·
CCOC(=O)C1=C(CSc2nc3c(cc2C#N)CN(C)CC3)OC(N)=C(C#N)C1c1ccncc1 (configuration not stated)	14%	?	-9	-11%	?	-4%
